Among the test systems are NCI-H23 lung; NCI-H226 lung; NCI-H322M lung; HOP-62 NSCLC; NCI-H460 lung; HOP-92 NSCLC; NCI-H522 lung; A549/ATCC NSCLC; 786-0 renal; COLO 205 colon; DU-145 prostate; K-562 leukemia; MALME-3M melanoma; MDA-MB-231 breast; RXF 393 renal; SF-268 CNS; SF-295 CNS; SF-539 CNS; UACC-257 melanoma; M14 melanoma.
Common to all, as to assay: NCI-60 one-dose screen, 48 h (100 = growth as untreated, 0 = no growth, -100 = all killed)
Holding throughout (conditions): 10 µM unless noted

Molecules are shown by their SMILES. About 83,000 compounds went through this panel and 20% of them were active in at least one assay; those are over-represented in the sample as a whole.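 Interpretation: 100, growth as untreated; towards 0, rising growth inhibition; 0, no net growth; 0 to -100, cell death. Compounds scoring below 10 were considered active.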 Values without a mark were called inactive. The source made the active and inactive calls.

`CCCCn1c(=O)c(-c2cc(-c3ccc(Cl)cc3)nc(-c3ccc(Cl)cc3)c2)cc2cc(C)ccc21`: the growth is 101% with NCI-H23 lung; 105% in the assay with NCI-H226 lung; 95.5% with NCI-H322M lung; 102% with HOP-62 NSCLC; 106% with NCI-H460 lung; 103% in the assay with HOP-92 NSCLC. Moreover, the growth in the assay with NCI-H522 lung was 94.9%; with A549/ATCC NSCLC, 98.2%; with 786-0 renal it was 102%; in the assay with COLO 205 colon, 111%; in the assay on DU-145 prostate, 112%; in the assay on K-562 leukemia, 99.3%. The growth in the assay on MALME-3M melanoma is 105%; with MDA-MB-231 breast it was 92.8%; in the assay on RXF 393 renal, 105%; in the assay on SF-268 CNS it was 98%; with SF-295 CNS it was 99.1%; in the assay with SF-539 CNS, 97.9%. Further, the growth in the assay on UACC-257 melanoma was 100%; in the assay with M14 melanoma, 102%.
With `O=C(Cc1ccc(F)c(Cl)c1)Nc1cc(C2(C(F)(F)F)CC2)nn1CC1CCCCC1`, the growth is -2.27% (active) with NCI-H23 lung; 14.5% in the assay on NCI-H226 lung; 9.83% (active) in the assay with NCI-H322M lung; -8.44% (active) in the assay on HOP-62 NSCLC; 3.01% (active) with NCI-H460 lung; -14.9% (active) in the assay on HOP-92 NSCLC. For the same compound, the growth in the assay on NCI-H522 lung was -28.1% (active); with A549/ATCC NSCLC, 9.72% (active); with 786-0 renal, 9.17% (active); with COLO 205 colon, -86.2% (active); in the assay on DU-145 prostate, 20.9%; with K-562 leukemia, 11.1%. For the same compound, the growth in the assay with MALME-3M melanoma is -24.1% (active); in the assay on MDA-MB-231 breast it was -60.3% (active); in the assay on RXF 393 renal, -28.7% (active); with SF-268 CNS, 9.97% (active); in the assay on SF-295 CNS, 1.21% (active); in the assay with SF-539 CNS it was 8.62% (active). Also, the growth with UACC-257 melanoma is -9.88% (active); in the assay with M14 melanoma it was 17.1%.
On to `Cc1cc(=O)[nH]c(=O)n1Cc1cn(-c2c3ccccc3nc3ccccc23)nn1`, for which the growth with NCI-H23 lung is 94%; with NCI-H226 lung, 105%; with NCI-H322M lung it was 105%; in the assay with HOP-62 NSCLC, 95.6%; in the assay on NCI-H460 lung, 99.3%; in the assay with HOP-92 NSCLC, 67.6%. Besides, the growth is -74.3% (active) with NCI-H522 lung; 92.3% in the assay with A549/ATCC NSCLC; 79.4% in the assay on 786-0 renal; 96.1% in the assay on COLO 205 colon; 15.7% with DU-145 prostate; 7.13% (active) with K-562 leukemia. Besides, the growth in the assay with MALME-3M melanoma was 93.6%; in the assay on MDA-MB-231 breast it was 77.3%; in the assay with RXF 393 renal, 90.7%; with SF-268 CNS, 90.4%; in the assay with SF-295 CNS, 102%; in the assay with SF-539 CNS, 98.9%. The growth was 67% with UACC-257 melanoma and 97.8% in the assay with M14 melanoma.
Take `COc1ccc(C2CC(c3ccc(Nc4ccnc5cc(Cl)ccc45)cc3)=NN2C=O)cc1` (stereo not given): the growth with NCI-H23 lung was 76.9%; in the assay on NCI-H226 lung it was 90.5%; with NCI-H322M lung, 103%; in the assay with HOP-62 NSCLC, 90.7%; with NCI-H460 lung, 80.2%; in the assay with HOP-92 NSCLC it was 48.3%. Moreover, the growth with NCI-H522 lung was 67.3%; with A549/ATCC NSCLC it was 64.3%; in the assay on 786-0 renal it was 70.5%; with COLO 205 colon it was 89.4%; with DU-145 prostate, 73.4%; with K-562 leukemia, 17.4%. For the same compound, the growth with MALME-3M melanoma is 62%; in the assay with MDA-MB-231 breast it was 78.8%; with RXF 393 renal, 76.7%; in the assay on SF-268 CNS, 58%; in the assay on SF-295 CNS, 51.5%; with SF-539 CNS it was 94.6%. In addition, the growth was 93.5% with UACC-257 melanoma and 50.5% in the assay with M14 melanoma.
For `COc1cccc(-c2nc(-c3ccc(NC(=O)c4ccccc4)cc3)[nH]c2-c2ccnc(Br)c2)c1`, the growth in the assay on NCI-H23 lung is 27.9%; in the assay on NCI-H226 lung, 47%; in the assay on NCI-H322M lung, 41.2%; in the assay on HOP-62 NSCLC it was 4.28% (active); with NCI-H460 lung, 19.1%; in the assay on HOP-92 NSCLC, 50.2%. The growth in the assay on NCI-H522 lung is 16.2%; with A549/ATCC NSCLC it was 39.3%; in the assay with 786-0 renal it was -10.4% (active); in the assay on COLO 205 colon, 16.7%; with DU-145 prostate, 62.2%; in the assay on K-562 leukemia, 2.4% (active). Further, the growth was 28.7% with MALME-3M melanoma; 34.2% with MDA-MB-231 breast; -44.3% (active) in the assay on RXF 393 renal; 51.4% in the assay on SF-268 CNS; -62.5% (active) in the assay with SF-295 CNS; -5.94% (active) in the assay on SF-539 CNS. For the same compound, the growth in the assay on UACC-257 melanoma is 49.4%; in the assay on M14 melanoma, 29.6%.
Take `CC(C)(C)NC(=O)C(OC(=O)c1cccc(Cl)c1)c1ccc(Cl)cc1` (stereo not given): the growth is 101% in the assay on NCI-H23 lung; 94.9% in the assay with NCI-H226 lung; 98% in the assay on NCI-H322M lung; 80.9% in the assay on HOP-62 NSCLC; 106% with NCI-H460 lung; 93.8% in the assay with HOP-92 NSCLC. The growth in the assay on NCI-H522 lung was 71.1%; in the assay with A549/ATCC NSCLC it was 90.9%; in the assay on 786-0 renal it was 99.2%; in the assay on COLO 205 colon, 103%; in the assay on DU-145 prostate it was 103%; in the assay with K-562 leukemia, 92.5%. In addition, the growth was 103% in the assay with MALME-3M melanoma; 112% in the assay with MDA-MB-231 breast; 111% in the assay with RXF 393 renal; 100% in the assay with SF-268 CNS; 98.1% in the assay on SF-295 CNS; 95.1% with SF-539 CNS. Further, the growth is 97.1% in the assay with UACC-257 melanoma and 94.1% in the assay on M14 melanoma.
In the case of `CCOC(=O)C1=C(N)Oc2c(sc3c(C)cccc23)C1c1ccc(Cl)cc1` (stereo not given), the growth was 28.2% in the assay on NCI-H23 lung; 32.9% with NCI-H226 lung; 47.3% in the assay with NCI-H322M lung; 31.8% with HOP-62 NSCLC; 13.1% in the assay on NCI-H460 lung; 85% with HOP-92 NSCLC. Besides, the growth with NCI-H522 lung is 23%; in the assay on A549/ATCC NSCLC it was 46.2%; in the assay on 786-0 renal, 35.7%; in the assay on COLO 205 colon, 20.3%; in the assay with DU-145 prostate, 21.6%; in the assay on K-562 leukemia it was 9.65% (active). In addition, the growth with MALME-3M melanoma is 36.1%; with MDA-MB-231 breast it was 49.8%; in the assay on RXF 393 renal it was -7.89% (active); in the assay on SF-268 CNS, 55.5%; in the assay on SF-295 CNS it was 4.92% (active); in the assay on SF-539 CNS, 6.36% (active). Also, the growth in the assay with UACC-257 melanoma is 63.4%; with M14 melanoma, 20.6%.
On to `O=C(CCOCCNC(=O)COc1ccc2c(c1)OCC(c1ccc(F)cc1)C2=O)NCCCC(O)(P(=O)(O)O)P(=O)(O)O` (stereo not given), for which the growth in the assay on NCI-H23 lung was 98%; with NCI-H226 lung, 106%; in the assay on NCI-H322M lung it was 102%; in the assay with HOP-62 NSCLC, 105%; with NCI-H460 lung, 108%; in the assay with HOP-92 NSCLC, 120%. The growth is 94.9% in the assay with NCI-H522 lung; 103% in the assay on A549/ATCC NSCLC; 103% with 786-0 renal; 112% with COLO 205 colon; 108% in the assay with DU-145 prostate; 105% in the assay with K-562 leukemia. The growth with MALME-3M melanoma was 113%; in the assay on MDA-MB-231 breast, 107%; in the assay with RXF 393 renal, 121%; with SF-268 CNS, 98.6%; in the assay with SF-295 CNS, 102%; in the assay with SF-539 CNS, 101%. The growth is 112% with UACC-257 melanoma and 109% with M14 melanoma.
